Laboratory results reported in PubChem BioAssay AID504834 (National Center for Advancing Translational Sciences (NCATS), 2011).
In all, about 320,000 compounds went through this assay and about 22,000 (6.9%) were called active. Entries that show only a call come without a potency. Inconclusive results (about 27%) are left out. The call rests on the fitted dose curve; in most records, active means well fitted inhibition curve with a large enough effect; inconclusive means small, poorly fitted or top-dose-only effect, or another doubt; inactive means no such curve, though single readings can be large or run the other way. Only a selection was taken, and actives are over-represented in it overall.

assay: Primary qHTS for delayed death inhibitors of the malarial parasite plastid, 96 hour incubation; conditions: P. falciparum luciferase reporter growth; series mostly up to 28.7 µM
Outline: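 Parasite growth measured via integrated firefly luciferase reporter in P. falciparum. Infected erythrocytes at 2% hematocrit, 0.05% parasitemia final were treated 96 hours at 37 C under 5% CO2, and luminescence was read.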
Potency means the concentration at half of the fitted maximal effect.

SMILES | Potency
NC(=O)C1CCN(CC(O)CSc2ccc(F)cc2)CC1 (configuration not stated) | inactive
COc1ccc(CCNC(=O)Cn2c(=O)n(CC3CCCO3)c(=O)c3ccccc32)cc1OC (configuration not stated) | inactive
COCCNc1ccc(-c2n[nH]c(=O)c3ccccc23)cc1[N+](=O)[O-] | inactive
Cn1c(N)c(C(=O)COC(=O)c2cnc(Cl)c(Cl)c2)c(=O)n(C)c1=O | inactive
CCn1ccnc1CN(C)C(=O)c1cc(COc2ccc(-n3cncn3)cc2)on1 | inactive
Cc1ccccc1N1CCN(C2CCCN(C(=O)c3ocnc3C)C2)CC1 (configuration not stated) | inactive
O=S(=O)(Nc1ccc(Cl)cn1)c1cnc(Cl)c(Br)c1 | inactive
C/C(=C/c1ccccc1)C(=O)N1CCN(c2ccccc2)CC1 | inactive
CC(C)Cn1c(N)c(C(=O)COC(=O)C2CCCN2C(=O)c2cccs2)c(=O)n(C)c1=O (configuration not stated) | inactive
Cc1ccc(C(=O)NNC(=O)C(C)Oc2ccc3ccccc3c2)o1 (configuration not stated) | inactive
COc1cccc(NC(=O)c2ccccc2N(Cc2ccccc2)S(C)(=O)=O)c1 | inactive
CCOC(=O)c1cc(NC(=O)c2ccc(Cl)cc2)c(=O)oc1-c1ccccc1 | inactive
CCn1c(=N)c(C(=O)NCCCOC)cc2c(=O)n3cccc(C)c3nc21 | inactive
Cc1ccc(OCCC(=O)OCC(=O)N2c3ccccc3NC(=O)C2(C)C)cc1 | inactive
CCOc1ccccc1-c1nc(CN2CCC(C(=O)N3CCOCC3)CC2)c(C)o1 | 11.7 µM (active)
CC(=O)N1CCc2cc(S(=O)(=O)Nc3ccccc3N3CCN(C)CC3)ccc21 | inactive
CCOC(=O)c1cc2c(nc1NC(=S)Nc1ccccc1)CC(C)(CC)OC2 (configuration not stated) | 13.1 µM (active)
CCOc1ccc(C(CCc2ccccc2)NC(=O)c2ccc(OC)c(OC)c2)cc1OCC (configuration not stated) | 0.233 µM (active)
O=C(Nc1ccccc1)/C(=C\c1ccco1)NC(=O)c1ccco1 | inactive
Cc1nc2ccccc2c(=O)n1-c1ccc(Cl)cc1Cl | inactive
Cc1ccc(NS(=O)(=O)c2ccc(C(=O)NCCCN3CCOCC3)cc2)cc1 | inactive
CC(C)(C)NC(=O)CSc1nnc(NC(=O)CCc2ccccc2)s1 | inactive
CCCC(=O)Nc1ncnc2c1ncn2[C@@H]1O[C@@H]2OP(=O)(O)OC[C@H]2[C@H]1OC(=O)CCC | inactive
O=C(Nc1cccc(C(F)(F)F)c1)c1cnccn1 | inactive
c1ccc2c(c1)CSc1sccc1C2=C1CCNCC1 | 10.4 µM (active)
C(=C\c1ccccc1)/CSc1nnc(-c2cccnc2)n1Cc1ccco1 | 10.4 µM (active)
Nc1nonc1-n1nnc(C(=O)N/N=C\c2ccncc2)c1CN1CCCCC1 | inactive
